# Bioassay records: PubChem, National Center for Advancing Translational Sciences (NCATS)
# Hits are enriched below; roughly 5.7% of the tested compounds scored in any of these assays.
# KB-3-1 cytotox = KB-3-1 parental cell cytotoxicity; KB-3-1 viability, CellTiter-Glo ATP luminescence, 72 h; AID 1347075; Potency, µM (series often up to 46.1 µM), most hits filed as cytotoxic; 400,000 compounds, 1.4% hits; also: potency is read from the fitted curve at half-maximal effect; nearly all actives have a fitted effect of over 60% in size
#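 Using CellTiter-Glo luminescence, growth of non-resistant KB-3-1 adenocarcinoma cells is assessed 72 h after pin-tool compound addition at 37 °C. Normalized responses across the concentration series yield fitted curves.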
# KB-V1 cytotox = kills drug-selected multidrug resistant KB-V1 cells; KB-V1 MDR cells viability, CellTiter-Glo, 72 h; Potency, µM (titrated, usually from 46.1 µM), usual class: cytotoxic; 400,000 compounds, 3.4% hits; also: potency is read from the fitted curve at half-maximal effect; nearly all actives have a fitted effect of over 60% in size
#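 Cytotoxicity toward P-gp-expressing KB-V1 cells was determined as loss of CellTiter-Glo luminescence after 72 h at 37 degrees C. Compounds were tested in quantitative HTS format across a concentration range, with curves fitted to normalized data.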
# Giardia kill = kills Giardia lamblia; Giardia lamblia trophozoite viability; activity change, % at 7.66 µM, hits read low; 340,000 compounds, 0.15% hits; AID 540267; in the data active = activity change below about -80%; inconclusive = between about -30% and that limit;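 also: parasites exposed to compound for two days anaerobically before the ATP read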
#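 Giardia trophozoites, 100 cells per well, were exposed to compounds for 48 hrs at 37 deg C under anaerobic conditions; viability was then read as ATP content by bioluminescence after 15-30 min at room temperature.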
# PI4K2A inh = blocks human PI4K2A kinase activity. 420,000 compounds, 0.13% hits. activity change, negative = inhibition, % at 76.9 µM. purified PI4K2A, ADP-Glo luminescence, 1 h; active compounds read low. AID 1346378. Q9BTU6; in the data active = activity change below about -50%; inconclusive = mostly about -30% to -49%;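 also: -100% = wells without enzyme as full effect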
# Target sequence (Q9BTU6 whole entry, looked up): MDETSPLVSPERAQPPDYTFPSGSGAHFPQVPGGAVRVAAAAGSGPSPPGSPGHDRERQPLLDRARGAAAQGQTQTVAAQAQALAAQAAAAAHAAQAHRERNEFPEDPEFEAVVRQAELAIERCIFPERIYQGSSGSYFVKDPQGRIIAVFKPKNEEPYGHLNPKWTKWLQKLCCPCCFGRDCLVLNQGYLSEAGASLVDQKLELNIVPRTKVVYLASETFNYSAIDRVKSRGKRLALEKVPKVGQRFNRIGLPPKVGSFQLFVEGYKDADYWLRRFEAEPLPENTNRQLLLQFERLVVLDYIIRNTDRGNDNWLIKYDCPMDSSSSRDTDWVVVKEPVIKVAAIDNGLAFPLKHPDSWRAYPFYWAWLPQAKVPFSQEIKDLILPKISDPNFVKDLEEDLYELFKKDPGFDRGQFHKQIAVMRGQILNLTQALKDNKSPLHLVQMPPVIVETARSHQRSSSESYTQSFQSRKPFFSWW
#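 PI4K2A activity was measured by ADP-Glo luminescence: enzyme (4 ug/mL stock) and phosphatidylinositol (1.2 mM stock) in Tris pH 7.5/MgCl2/EGTA/Triton X-100 buffer were reacted with ATP (300 microM stock) for one hour at ambient temperature.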
# A549 viability = A549 cytotoxicity, counter-screen for Nrf2 inhibitors | Potency, µM (highest dose often 46 µM), for the others: top-dose activity change, negative = cytotoxicity, usual class: inhibitors | 390,000 compounds, 0.16% hits | A549 ARE-Fluc cells, CellTiter-Fluor viability, 18-24 h; also: potency is read from the fitted curve at half-maximal effect
#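 Cytotoxicity counterscreen: CellTiter-Fluor fluorescence was measured in A549 ARE_Fluc cells after 18-24 h of compound exposure in a concentration series. The subsequent BugLite luminescent read reports ARE-luciferase activity.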
# Nrf2 inh = blocks Nrf2 signaling. A549 ARE-Fluc reporter, luciferase luminescence, 18-24 h. Potency, µM (series often up to 46 µM), for the others: at the top dose activity change, negative = inhibition, actives largely listed as inhibitors. 360,000 compounds, 2.1% hits. AID 504444; also: potency is read from the fitted curve at half-maximal effect; nearly all actives have a fitted effect of over 60% in size
#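 Reporter: ARE-Fluc in A549. Exposure: 18-24 h, 37 °C, 5% CO2, 5% FBS OPTI-MEM. Readouts: fluorescent cytotoxicity (CellTiter-Fluor), then luminescent Nrf2 signal after BugLite.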
# The depositor's hits bear a star; i = inactive; ? = inconclusive; nt = no result shown. Unless noted, calls follow the shape of the dose curve; as a rule, active = well fitted curve in the direction sought with a large enough effect; inconclusive = small, poorly fitted or top-dose-only effect, or another doubt; inactive = no such curve, though single readings can be large; an effect the other way counts as inactive or inconclusive. Unless noted, % is scaled to controls: 0 for no effect and ±100 for the full control effect.
SMILES,KB-3-1 cytotox,KB-V1 cytotox,Giardia kill,PI4K2A inh,A549 viability,Nrf2 inh
C=CCn1c(SCC(=O)O)nnc1-c1ccco1,nt,nt,nt,-3,nt,nt
O=[N+]([O-])c1ccc(-c2nnc(-c3ccccc3)c(NCCCO)n2)cc1,i,?,23,-4,7%,8%
CCSc1ncc(Cl)c(C(=O)Nc2sc3c(c2C(=O)OC)CCCC3)n1,i,?,nt,nt,nt,nt
Cc1ccc(CNC(=O)c2ccc([N+](=O)[O-])o2)cc1,?,?,-86*,5,-16%,-3%
CCN(CC)C(=O)O[C@H]1CC[C@@]23CCCN2C(=O)CCC[C@H]3[C@H]1C,nt,nt,nt,-3,nt,nt
COc1ccccc1N1CCN(C(c2cccs2)C(C)NC(=O)c2cccnc2)CC1 (centres undefined),i,i,24,-4,4%,7%
Cc1ccc(Cl)cc1NC(=O)NCc1cccnc1,i,i,9,7,4%,?
COc1cccc(CN(C)C(=O)CN2C(=O)NC3(CCCc4ccccc43)C2=O)c1 (centres undefined),i,21µM*,-4,1,8%,-3%
COC(=O)[C@]1(C#N)CC(=O)N(C(C)C)[C@@H]1c1ccccc1,nt,nt,nt,4,nt,nt
Cc1cc2ncn(-c3ncnc4scc(-c5ccccc5)c34)c2cc1C,i,4.1µM*,-11,-2,7%,3%
O=C(N[C@H]1C[C@@H]2O[C@H](CO)CC[C@@H]2O[C@@H]1CCc1ccc(-c2cccnc2)cc1)c1cccc(F)c1,nt,nt,nt,-5,nt,nt
O=C(COc1ccc(Cl)cc1)Nc1ncc([N+](=O)[O-])s1,?,13µM*,-86*,2,?,?
COc1ccc(CN(C)C(=O)c2cccc(NS(=O)(=O)c3ccccc3)c2)cc1F,i,8.2µM*,-2,-1,0%,-19%
COC(=O)c1cc(-c2cccc3c2sc2ccccc23)c(=O)n2c1CCC2,nt,nt,nt,0,nt,nt
Cc1ccc(NC(=O)C(C)c2cccc(C(=O)c3ccccc3)c2)cc1O (centres undefined),?,6.5µM*,4,-6,-3%,-1%
O=C(Nc1ccccc1)Nc1nc2ncccn2c1-c1ccc(C(F)(F)F)cc1,nt,nt,nt,1,nt,nt
CC1(C)Cc2c(C#N)c(SCC(=O)c3ccccc3)nc(N3CCOCC3)c2CS1,i,i,5,-1,-18%,16µM*
CC(/C=N/n1c(-c2cccnc2)n[nH]c1=S)=C\c1ccccc1,i,16µM*,-30,2,0%,-28%
COc1cc(CNCCc2c[nH]c3ccccc23)ccc1OCc1ccc(F)cc1,i,5.2µM*,8,4,2%,12%
COc1cc(OC)cc(-c2csc(N3CCC(C(N)=O)CC3)n2)c1,nt,nt,nt,9,nt,nt
CCC(C)C(=O)OC1CCC=C2C=CC(C)C(CCC3CC(O)CC(=O)O3)C21 (centres undefined),13µM*,18µM*,13,-1,-12%,?
Cc1ccc(C2NC(=O)c3ccccc3O2)cc1 (centres undefined),i,i,7,8,1%,?
CN(C(=O)CSc1nc(C2CCCC2)nc2c1c(=O)n(C)c(=O)n2C)c1ccccc1,i,i,nt,2,3%,nt
C=CCN(C(=O)CN1CCCCC1)c1nc(-c2ccccc2)cs1,i,i,16,-4,6%,2%
CN1CCc2c(sc(NC(=O)c3ccco3)c2C(N)=O)C1,i,i,-5,-6,1%,10%
SMILES,KB-3-1 cytotox,KB-V1 cytotox,Giardia kill,PI4K2A inh,A549 viability,Nrf2 inh
CCCNC(=S)N1CCC(Cc2ccccc2)CC1,i,i,-13,0,-25%,?
Cc1ccc(S(=O)(=O)NCCC(=O)N2CCN(C/C=C/c3ccccc3)CC2)cc1,i,i,5,2,-6%,?
NC(c1csc(Nc2ccc(C(=O)c3ccccc3)cc2)n1)c1ccccc1Cl (centres undefined),?,21µM*,nt,0,nt,nt
CC(C)n1c(=O)c2c(O)cc(=O)oc2c2ccccc21,i,6.5µM*,-21,-6,-15%,20%
Cc1cccc(N2CCN(C(=O)c3ccc4ncsc4c3)CC2)c1C,4.6µM*,?,-6,-23,-19%,5%
COc1ccc(C(=O)NCC2(c3ccc(OC)c(OC)c3)CCCC2)cc1OC,i,?,nt,-2,nt,nt
COc1ccccc1Nc1nn2c(=O)c3ccc(C(=O)NCc4cccs4)cc3nc2s1,nt,nt,nt,-3,7.3µM*,nt
COc1ccc(NC(=O)CN(C)C(=O)/C=C/c2ccc(S(=O)(=O)N3CCCCCC3)cc2)cc1,?,21µM*,-2,-1,-3%,?
O=C(CNCC1CCCO1)Nc1ccccc1N1CCCCCC1 (centres undefined),i,6.5µM*,-11,0,-1%,-6%
COc1cc(C(C(=O)NC2CCCCC2)N(Cc2cccs2)C(=O)Cc2c[nH]c3ccccc23)cc(OC)c1OC (centres undefined),?,16µM*,-5,-2,2%,-11%
C=C(C)COc1ccc(-c2[nH]ncc2-c2ccc(OC)c(OC)c2)c(O)c1,1.6µM*,1.3µM*,14,-3,-5%,-8%
Nc1nc(N)c2cc([N+](=O)[O-])ccc2n1,?,i,-24,6,-18%,28%
C#CCNC(=O)C[C@@H]1C[C@]2(C(=O)OCC)CCC3=C2N(CCC3)C1=O,nt,nt,nt,7,nt,nt
CCOc1cc(/C=N\NC(N)=O)cc(Br)c1OC(C)C,7.3µM*,12µM*,10,4,4%,7%
CCOC(=O)c1c(NC(=O)CSc2nnc(-c3c[nH]c4ccccc34)n2CCOC)sc2c1CCCC2,18µM*,i,4,3,-19%,?
C=CC(=O)NC1CCCCN(C(C)C)C1=O (centres undefined),nt,nt,nt,-3,nt,nt
CCN(C(C)=O)c1cnc(C=NNC(N)=S)c2ccccc12,i,15µM*,6,-1,?,8.2µM*
O=C([C@@H]1C[C@H]1c1ccccc1)N1CC[C@H]2[C@H](CCCN2Cc2ccc(F)cc2)C1,nt,nt,nt,3,nt,nt
COc1cc(S(=O)(=O)NCCOC23CC4CC(CC(C4)C2)C3)c(OC)cc1Cl,?,5.8µM*,-20,-4,-1%,21µM*
CC(O)CNc1nc2c(c(=O)n(C)c(=O)n2C)n1C/C=C/c1ccccc1 (centres undefined),i,?,-14,-2,-6%,23µM*
O=C(Nc1cc(-c2nc3ncccc3o2)ccc1Cl)c1cccs1,i,?,-4,-1,-8%,-2%
Cc1ccc(NC(=O)Cc2ccc(Cl)c(Cl)c2)cc1S(=O)(=O)N(C)C,23µM*,2.6µM*,-6,1,-27%,?
